Results on 7 compounds are retold here after PubChem BioAssay (NCATS).

Experiment [1] in a line: qHTS assay for small molecule agonists of retinoid X receptor alpha signaling (AID 588544; calls by dose curve;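 as to activation: 0% = DMSO basal wells and 100% = reference agonist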). To be noted: HEK293T RXRa-UAS-bla, beta-lactamase reporter, 18 h; 530 nm emission. A general note: In qHTS, concentration-response curves come from the screen itself.
The target of experiment [2] is Thyroid hormone receptor beta (Homo sapiens) (UniProt P10828). Briefly: qHTS assay for small molecule agonists of thyroid hormone receptor beta signaling (AID 588545; calls by dose curve;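 also: 0% = DMSO only and 100% = 10 nM T3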). To be noted: TR-UAS-bla GripTite HEK 293, beta-lactamase ratio, agonist mode, 18 h, percent of T3 response, DMSO as zero; series mostly up to 76.7 µM. The gist of the method: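 TR-UAS-bla-GripTite HEK 293 cells in medium with 2% charcoal/dextran FBS, 0.1 mM NEAA and 1 mM sodium pyruvate were treated with titrated compounds for 18 hrs at 37 C. Beta-lactamase reporter was read with CCF4 dye (ex 405, em 460/530 nm); EC50 from Hill fits.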
Sequence of Thyroid hormone receptor beta (Homo sapiens) (P10828 whole entry, looked up): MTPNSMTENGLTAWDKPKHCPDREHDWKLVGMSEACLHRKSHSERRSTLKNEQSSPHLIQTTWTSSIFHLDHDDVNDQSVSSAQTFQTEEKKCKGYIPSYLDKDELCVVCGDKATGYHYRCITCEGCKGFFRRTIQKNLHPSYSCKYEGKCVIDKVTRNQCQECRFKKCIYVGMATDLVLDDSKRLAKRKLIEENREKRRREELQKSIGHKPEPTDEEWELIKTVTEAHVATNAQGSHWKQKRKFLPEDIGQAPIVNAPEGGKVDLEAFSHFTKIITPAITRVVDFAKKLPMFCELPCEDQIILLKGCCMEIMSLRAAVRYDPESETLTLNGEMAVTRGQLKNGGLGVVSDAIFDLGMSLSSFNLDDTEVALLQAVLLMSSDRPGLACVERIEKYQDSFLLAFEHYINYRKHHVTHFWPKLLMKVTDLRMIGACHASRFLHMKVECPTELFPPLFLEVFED

Experiment [3] can be described thus: qHTS assay for small molecule antagonists of retinoid X receptor alpha signaling (AID 588546; active = well fitted inhibition curve with a large enough effect in the signal ratio, with a control signal flat, not every such curve was filed as active; the % refers to the signal ratio;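 also: cells stimulated with 9-cis-retinoic acid as agonist; % is scaled to controls: 0 for no effect and ±100 for the full control effect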). To be noted: HEK293T RXRa-UAS-bla, beta-lactamase ratio, antagonist mode; measured here: W530 green channel, cytotoxicity proxy. The gist of the method:
(§1)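 Beta-lactamase reporter inhibition, read as CCF4 fluorescence ratio (ex 405, em 460/530 nm) after 2 h at RT. HEK293T UAS-bla cells, 2500/well, were stimulated with 9-cis-RA at 500 or 100 nM final alongside test compound for 18 h at 37 C.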

Experiment [4] addresses Retinoic acid receptor RXR-alpha (Homo sapiens) (UniProt P19793). Described as above. To be noted: HEK293T RXRa-UAS-bla, beta-lactamase ratio, antagonist mode. The gist of the method:
as §1

Experiment [5] addresses Thyroid hormone receptor beta (Homo sapiens) (UniProt P10828). Briefly: qHTS assay for small molecule antagonists of thyroid hormone receptor beta signaling (AID 588547; active = well fitted inhibition curve with a large enough effect in the signal ratio, with a control signal flat, not every such curve was filed as active; the % refers to the signal ratio;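 also: cells stimulated with 0.4 nM T3 agonist during compound exposure; % is scaled to controls: 0 for no effect and ±100 for the full control effect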). To be noted: TR-UAS-bla HEK293, beta-lactamase ratio, antagonist mode, 18 h. The gist of the method: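 TR-UAS-bla GripTite HEK293 cells in 2% charcoal/dextran FBS medium; compounds 0.59 nM to 92 uM with T3 at 0.4nM final, 18 h at 37 C. Beta-lactamase read by CCF4 fluorescence (460/530 nm); Hill fits gave IC50 and efficacy.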

Experiment [6] concerns the target Voltage-gated inwardly rectifying potassium channel KCNH2 (Homo sapiens) (UniProt Q12809). Briefly: qHTS Assay for Small Molecule Inhibitors of the Human hERG Channel Activity (AID 588834).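 Also: top concentration of the series differs between compounds; % is scaled to controls: 0 for no effect and ±100 for the full control effect; lower thallium flux fluorescence means stronger hERG block; nearly all actives have a fitted effect of over 50% in size.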 To be noted: U2OS BacMam hERG, FluxOR thallium flux fluorescence; series mostly up to 92.2 µM. The gist of the method: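 In hERG-transduced U2OS cells, dye-loaded for 1 hr at room temperature in dark, test compounds incubated 10 min at 37 °C before thallium stimulation. AC50 values derived by Hill modelling of concentration-response.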

A short description of experiment [7]: qHTS assay for small molecule activators of the p53 signaling pathway (AID 651743; active = well fitted activation curve with a large enough effect in the signal ratio, not every such curve was filed as active; the % refers to the signal ratio; also: % of control where 0% means no effect). The note with it: HCT-116 p53RE-bla, beta-lactamase FRET ratio, 16 h; stronger effect = higher value. In short, it runs like this:
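Following 16 hours of compound exposure at 37 C, HCT-116 cells bearing the p53RE-bla reporter were loaded with LiveBLAzer B/G FRET substrate for 2 hours at room temperature and fluorescence intensity was recorded.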

Experiment [8] in a line: qHTS assay for small molecule activators of the nuclear factor-kappa B (NF-kB) signaling pathway (AID 651749; active = well fitted activation curve with a large enough effect in the signal ratio; the % refers to the signal ratio; also: % of control where 0% means no effect). To be noted: NF-kB-bla ME-180 cells, beta-lactamase FRET ratio, 16 h; stronger effect = higher value. In short, it runs like this:
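In this qHTS format, compounds acting as activators increase NF-kB-driven beta-lactamase in ME-180 cells, measured as disrupted FRET after 16 hr exposure at 37C and 5% CO2.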

Experiment [9] in a line: qHTS assay for small molecule disruptors of the mitochondrial membrane potential - 1 hr assay (AID 651754; calls by dose curve; also: % is scaled to controls: 0 for no effect and ±100 for the full control effect; nearly all actives have a fitted effect of over 35% in size). To be noted: series mostly up to 92.2 µM. The gist of the method: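 Mitochondrial potential in living HepG2 cells after 1 hr compound treatment at 37C was read with Mito-MPS dye added for a further 30 min. Red aggregate and green monomer fluorescence were measured; loss of potential leaves dye as cytoplasmic monomers.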

Experiment [10] can be described thus: qHTS assay for small molecule disruptors of the mitochondrial membrane potential - 5 hr assay (AID 651755; calls by dose curve; also: % is scaled to controls: 0 for no effect and ±100 for the full control effect; nearly all actives have a fitted effect of over 40% in size). The note with it: JC-1-type ratio dye; series mostly up to 92.2 µM. The gist of the method: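 Read-out: ratiometric Mito-MPS fluorescence, green monomer (ex 490/em 535) vs red mitochondrial aggregate (ex 540/em 590). HepG2 cells treated 5 hr at 37C before 30 min dye loading.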

Experiment [11] addresses Tumor necrosis factor (Homo sapiens) (UniProt P01375). The experiment can be described thus: qHTS assay to identify small molecules that stimulate Tumor Necrosis Factor-alpha (TNF-alpha) secretion (AID 651757; active = well fitted curve in the direction sought with a large enough effect in the signal ratio; the % refers to the signal ratio; also: 0% is about no effect). The note with it: Human cells, HTRF 665/615 ratio; series mostly up to 92.2 µM. The gist of the method: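 Secreted TNF-alpha quantified by TR-FRET sandwich of two labeled anti-TNF-alpha antibodies, incubated 3 hr at room temperature. Preceded by 17 hr, 37 C compound treatment of THP-1 cells at 3000 cells/well.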

Experiment [12] is described as follows: qHTS assay to identify small molecules that stimulate interleukin-8 (IL-8) secretion (AID 651758; active = well fitted activation curve with a large enough effect in the signal ratio; the % refers to the signal ratio; also: 0% is about no effect). The note with it: HTRF ratio (665/615); series mostly up to 92.2 µM. The gist of the method:
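Compounds are added to THP-1 cells (2000 per well) and left 16 hrs at 37 C. A labeled anti-IL-8 antibody pair is then added, and IL-8 secretion is measured by time-resolved FRET after 1-3 hrs at room temperature.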

Experiment [13] addresses Peroxisome proliferator-activated receptor alpha (Homo sapiens) (UniProt Q07869). Briefly: qHTS assay for small molecule agonists of the peroxisome proliferator-activated receptor alpha (PPARalpha) signaling pathway (AID 651778). Also: % of control where 0% means no effect. To be noted: PathHunter PPARalpha complementation, chemiluminescence, 6 h; stronger effect = higher value. In short, it runs like this:
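Enzyme-fragment complementation assay in which ligand-bound PPARalpha translocates and forms an active enzyme that generates chemiluminescence. Cells were plated overnight, exposed to compound for 6 hr at 37 C, and then given detection reagent for 60 min at room temperature.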

Experiment [14] concerns the target Nuclear receptor ROR-gamma (Homo sapiens) (UniProt P51449). The experiment can be described thus: qHTS assay for small molecule antagonists of the retinoid-related orphan receptor gamma (ROR-gamma) signaling pathway (AID 651802).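 Also: luciferase reporter luminescence driven by ROR response element; % is scaled to controls: 0 for no effect and ±100 for the full control effect; nearly all actives have a fitted effect of over 60% in size.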 The note with it: ROR-gamma antagonist cell reporter assay; series mostly up to 92.2 µM. The gist of the method:
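Luminescence (One-Glo, 30 min RT) measured 16 h after compound addition and doxycycline induction at 37C. Reporter: RORE-luciferase under TET-inducible ROR-gamma in CHO cells.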

Experiment [15] can be described thus: qHTS assay for small molecule agonists of the antioxidant response element (ARE) signaling pathway measured by Nrf2-dependant transcriptional activity (AID 720636; active = well fitted curve in the direction sought with a large enough effect in the repeat runs; an effect the other way counts as inactive or inconclusive;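 also: HepG2 cells with an ARE-driven luciferase reporter; % of control where 0% means no effect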). To be noted: ARE-luc HepG2, Nrf2 luciferase reporter, 16 h; series mostly up to 92.4 µM. The gist of the method: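 Reporter gene assay, HepG2 ARE-luc: 16 hr compound, 37 C, 5% CO2; read-out luciferase luminescence.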

A short description of experiment [16]: qHTS assay for small molecule antagonists of the retinoid-related orphan receptor gamma (ROR-gamma) signaling pathway - cell viability counter screen (AID 720652; active = well fitted curve in the direction sought with a large enough effect in the repeat runs; an effect the other way counts as inactive or inconclusive;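 also: compound exposure lasted 16 hr before ATP read; % is scaled to controls: 0 for no effect and ±100 for the full control effect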). To be noted: RORgamma reporter cell line viability counter screen; series mostly up to 92.2 µM. The gist of the method: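 Cytotoxicity counter screen: intracellular ATP (CellTiter-Glo luminescence) measured in the doxycycline-induced CHO RORE-luciferase reporter line after 16 hr compound exposure at 37 C, 5% CO2.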

Experiment [17] is described as follows: qHTS assay for small molecule agonists of the antioxidant response element (ARE) signaling pathway measured by Nrf2-dependant transcriptional activity - cell viability counter screen (AID 720653; active = well fitted curve in the direction sought with a large enough effect in the repeat runs; an effect the other way counts as inactive or inconclusive; also: % is scaled to controls: 0 for no effect and ±100 for the full control effect). To be noted: ARE-bla HepG2 viability, CellTiter-Glo ATP luminescence, 16 h; stronger effect = lower value. The gist of the method: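 ARE-bla HepG2 cells treated with compounds for 16 h at 37C; this counter screen measures viability as intracellular ATP by CellTiter-Glo luminescence after 30 min at room temperature.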

Experiment [18] concerns the target Retinoic acid receptor RXR-alpha (Homo sapiens) (UniProt P19793). Briefly: qHTS assay for small molecule agonists of retinoid X receptor alpha signaling (AID 588544).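 As to activation: 0% = DMSO basal wells and 100% = reference agonist.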 The note with it: HEK293T RXRa-UAS-bla, beta-lactamase reporter, 18 h; series mostly up to 76.7 µM.
Experiment [19] is described as follows: qHTS assay for environmental chemicals that activate the Aryl hydrocarbon Receptor (AhR) signaling pathway (AID 651777). Also: % of control where 0% means no effect; nearly all actives have a fitted effect of over 15% in size. To be noted: 1A2-DRE human hepatoma cells, luciferase, 24 h; activation: stronger effect = higher value. The gist of the method: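 Stable CYP1A2 promoter/DRE-luciferase human hepatoma line treated 24 hr; One-Glo luminescence, 30 min RT.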
Experiment [20] can be described thus: qHTS assay for small molecule agonists of the antioxidant response element (ARE) signaling pathway (AID 651741; active = well fitted activation curve with a large enough effect in the signal ratio; the % refers to the signal ratio; also: % of control where 0% means no effect). The note with it: HepG2 ARE-bla reporter, beta-lactamase FRET ratio, 16 h; series mostly up to 96 µM. In short, it runs like this:
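Stably integrated ARE-beta-lactamase reporter HepG2 cells; 16 h compound incubation, 37 C; LiveBLAzer FRET substrate 2 h at room temperature; fluorescence intensity.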

Inconclusive results are not listed. The source made the active and inactive calls. Unless noted, calls follow the shape of the dose curve; as a rule, active = well fitted curve in the direction sought with a large enough effect; inconclusive = small, poorly fitted or top-dose-only effect, or another doubt; inactive = no such curve, though single readings can be large; an effect the other way counts as inactive or inconclusive.

Sequence of Voltage-gated inwardly rectifying potassium channel KCNH2 (Homo sapiens) (Q12809 whole entry, looked up): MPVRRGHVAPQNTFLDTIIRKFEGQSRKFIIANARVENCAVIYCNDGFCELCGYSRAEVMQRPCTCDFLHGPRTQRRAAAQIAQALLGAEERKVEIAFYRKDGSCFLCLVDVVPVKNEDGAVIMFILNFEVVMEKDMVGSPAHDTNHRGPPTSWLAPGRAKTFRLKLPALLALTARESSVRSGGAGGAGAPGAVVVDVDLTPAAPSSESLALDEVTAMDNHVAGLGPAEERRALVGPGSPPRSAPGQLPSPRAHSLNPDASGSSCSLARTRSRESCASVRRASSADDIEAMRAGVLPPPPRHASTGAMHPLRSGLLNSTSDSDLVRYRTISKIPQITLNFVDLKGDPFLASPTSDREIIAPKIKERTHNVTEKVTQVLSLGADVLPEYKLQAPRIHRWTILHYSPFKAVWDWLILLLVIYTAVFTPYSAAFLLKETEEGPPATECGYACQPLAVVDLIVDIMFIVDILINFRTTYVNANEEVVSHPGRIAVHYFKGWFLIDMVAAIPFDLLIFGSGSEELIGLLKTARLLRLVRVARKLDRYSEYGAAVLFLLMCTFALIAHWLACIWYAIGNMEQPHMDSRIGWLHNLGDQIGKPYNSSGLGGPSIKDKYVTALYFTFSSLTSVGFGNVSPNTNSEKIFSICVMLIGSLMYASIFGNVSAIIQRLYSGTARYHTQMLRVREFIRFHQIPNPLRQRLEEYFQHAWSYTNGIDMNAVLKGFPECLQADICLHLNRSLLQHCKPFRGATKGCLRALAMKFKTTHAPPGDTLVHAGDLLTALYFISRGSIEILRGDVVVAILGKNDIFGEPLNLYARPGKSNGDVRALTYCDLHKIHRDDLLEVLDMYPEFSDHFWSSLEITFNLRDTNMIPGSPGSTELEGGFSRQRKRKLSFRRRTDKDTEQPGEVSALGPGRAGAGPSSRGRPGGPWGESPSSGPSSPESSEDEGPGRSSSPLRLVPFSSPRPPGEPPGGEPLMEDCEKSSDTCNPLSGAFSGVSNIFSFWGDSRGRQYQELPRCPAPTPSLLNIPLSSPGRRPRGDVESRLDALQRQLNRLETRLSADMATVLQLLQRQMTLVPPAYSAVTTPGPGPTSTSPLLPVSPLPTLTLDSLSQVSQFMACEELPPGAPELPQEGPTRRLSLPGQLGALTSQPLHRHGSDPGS
Sequence of Nuclear receptor ROR-gamma (Homo sapiens) (P51449 whole entry, looked up): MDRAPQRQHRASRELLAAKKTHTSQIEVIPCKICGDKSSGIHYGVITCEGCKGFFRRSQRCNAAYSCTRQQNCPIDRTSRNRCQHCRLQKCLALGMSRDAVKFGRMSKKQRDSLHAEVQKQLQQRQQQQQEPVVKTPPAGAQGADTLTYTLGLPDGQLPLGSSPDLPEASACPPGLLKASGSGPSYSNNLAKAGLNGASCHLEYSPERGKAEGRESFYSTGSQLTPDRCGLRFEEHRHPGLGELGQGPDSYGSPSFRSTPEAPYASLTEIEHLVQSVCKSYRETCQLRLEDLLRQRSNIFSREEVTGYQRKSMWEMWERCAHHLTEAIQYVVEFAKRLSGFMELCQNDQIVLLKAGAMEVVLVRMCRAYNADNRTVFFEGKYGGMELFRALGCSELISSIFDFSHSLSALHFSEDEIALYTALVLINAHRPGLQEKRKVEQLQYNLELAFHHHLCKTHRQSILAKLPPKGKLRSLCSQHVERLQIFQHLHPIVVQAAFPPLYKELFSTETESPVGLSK
Sequence of Peroxisome proliferator-activated receptor alpha (Homo sapiens) (Q07869 whole entry, looked up, the tested form may be a part): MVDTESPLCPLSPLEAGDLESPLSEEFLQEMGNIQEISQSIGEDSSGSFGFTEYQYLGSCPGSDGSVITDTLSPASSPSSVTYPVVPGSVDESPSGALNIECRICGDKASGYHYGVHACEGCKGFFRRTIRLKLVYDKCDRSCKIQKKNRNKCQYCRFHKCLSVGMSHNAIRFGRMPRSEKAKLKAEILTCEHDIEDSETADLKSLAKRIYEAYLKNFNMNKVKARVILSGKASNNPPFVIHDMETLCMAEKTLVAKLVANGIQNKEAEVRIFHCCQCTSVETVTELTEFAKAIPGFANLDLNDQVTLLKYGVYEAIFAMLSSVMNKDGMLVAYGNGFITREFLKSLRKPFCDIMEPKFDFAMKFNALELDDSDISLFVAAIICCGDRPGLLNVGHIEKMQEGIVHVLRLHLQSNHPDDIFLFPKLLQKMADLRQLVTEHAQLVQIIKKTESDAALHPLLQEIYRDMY
Sequence of Tumor necrosis factor (Homo sapiens) (P01375 whole entry, looked up): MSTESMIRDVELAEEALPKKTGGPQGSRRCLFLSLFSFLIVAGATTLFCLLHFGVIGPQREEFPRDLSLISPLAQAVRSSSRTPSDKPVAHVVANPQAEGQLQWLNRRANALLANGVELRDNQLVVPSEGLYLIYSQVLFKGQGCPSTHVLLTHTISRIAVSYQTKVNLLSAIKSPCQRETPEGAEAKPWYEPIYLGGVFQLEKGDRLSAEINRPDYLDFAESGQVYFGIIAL
Sequence of Retinoic acid receptor RXR-alpha (Homo sapiens) (P19793 whole entry, looked up): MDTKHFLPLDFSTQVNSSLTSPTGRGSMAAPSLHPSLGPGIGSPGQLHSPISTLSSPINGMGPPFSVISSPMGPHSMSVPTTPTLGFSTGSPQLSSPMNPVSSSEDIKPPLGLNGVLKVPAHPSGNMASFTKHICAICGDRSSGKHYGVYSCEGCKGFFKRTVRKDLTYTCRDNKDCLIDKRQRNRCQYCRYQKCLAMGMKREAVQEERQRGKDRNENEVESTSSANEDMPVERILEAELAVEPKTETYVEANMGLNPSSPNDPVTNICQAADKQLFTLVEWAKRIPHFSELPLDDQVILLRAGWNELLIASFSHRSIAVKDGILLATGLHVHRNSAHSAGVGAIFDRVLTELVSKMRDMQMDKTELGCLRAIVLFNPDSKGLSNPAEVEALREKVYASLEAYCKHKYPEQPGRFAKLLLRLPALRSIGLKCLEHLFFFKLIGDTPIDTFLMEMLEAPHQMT

On to `COC(=O)CCC(=O)OC`, for which the max response in [1] was -2.46%; in experiment [3], 1.7%; in experiment [4] it was 6.03% (inactive); in experiment [13], 7.56% (inactive); in experiment [17], -12.8% (inactive). In addition, the outcome in experiment [2] and in experiment [15] was inactive. In experiment [5], the activity change % (negative = inhibition) is 1.67% (inactive). Moreover, the Potency entry in [6], in experiment [9], in experiment [10], in experiment [11], in [12] and in experiment [14] was “inactive” in each case. Further, the Potency entry in experiment [16] is “inactive”. For the same compound, the results for the activation in [7] and in [8] were -2.9% (inactive) and 0.407% (inactive), respectively.

As for `CN(C)CCCNCCCN`, the max response is -7.09% in experiment [1]; -5.37% in experiment [3]; 0.789% (inactive) in [4]; -2.56% (inactive) in experiment [13]; -2.03% (inactive) in experiment [17]. For the same compound, the outcome in experiment [18] and in [15] was inactive. In addition, the Potency result in [9], in experiment [10], in experiment [11], in experiment [14] and in experiment [16] was “inactive” each time. Besides, the activation in experiment [19] is 0.0352% (inactive).

For `CSCCC=O`, the max response in experiment [1] was -12.2%; in experiment [3] it was -2.47%; in experiment [4], 16.4% (inactive); in [13], 13.7% (inactive); in [17] it was -0.733% (inactive). Also, the compound was called inactive in [18] and in experiment [15]. The Potency result in experiment [6], in [9], in experiment [10], in [11], in experiment [14] and in experiment [16] was “inactive” in each case. Further, the activation in experiment [8] is 0.77% (inactive); in experiment [19] it was -0.987% (inactive).

For the compound `CCCCC(CC)COCC1CO1` (stereo not given), the max response in experiment [1] is -2.88%; in experiment [3], 2.35%; in experiment [4], 9.33% (inactive); in experiment [13] it was -0.684% (inactive); in [17] it was -19% (inactive). The result in experiment [2] and in [15] was inactive. For the same compound, the activity change % (negative = inhibition) in [5] is 1.98% (inactive). The Potency result in experiment [6], in experiment [20], in experiment [9], in [10], in experiment [11] and in experiment [14] was “inactive” throughout. In addition, the Potency entry in [16] was “inactive”. The activation in experiment [8] was 0.588% (inactive); in [19] it was -1.2% (inactive).

For the compound `C/C=C1\CC2C=CC1C2` (stereo not given), the max response in experiment [1] is -9.1%; in experiment [3], -2.6%; in experiment [13], -5.32% (inactive); in experiment [17] it was -2.33% (inactive). Moreover, the compound was called inactive in experiment [18] and in [15]. In addition, the activity change % (negative = inhibition) in experiment [5] is 2.19% (inactive). The Potency result in experiment [6], in experiment [20], in experiment [9], in experiment [11] and in experiment [14] was “inactive” throughout. The activation in experiment [7] was 0.178% (inactive); in experiment [8], -0.076% (inactive).

As for `CCC(C)(C)C`, the max response in experiment [1] was 7.52%; in experiment [3], -12.5%; in [13], -1.79% (inactive); in [17], -1.09% (inactive). Besides, the call in experiment [18] and in experiment [15] was inactive. In addition, the Potency result in [6], in experiment [20], in [9], in [11], in experiment [12] and in [14] was “inactive” each time. In [16], the Potency result was “inactive”. The activation in [7] is -0.874% (inactive).

As for `CC(=O)Nc1ccc(N)cc1`, the max response in [1] was -9.56%; in experiment [3], 6.27%; in experiment [4], 0.952% (inactive); in experiment [13], 0.154% (inactive); in experiment [17] it was 2.9% (inactive). For the same compound, the call in experiment [18] and in [15] was inactive. The activation was 0.791% (inactive) in experiment [7], -0.653% (inactive) in experiment [8] and -0.109% (inactive) in experiment [19]. Moreover, the Potency entry in experiment [9], in experiment [10], in experiment [11], in [14] and in experiment [16] was “inactive” in each case.
